Inconclusive results are not listed. The source made the active and inactive calls. Rule for the calls, unless noted: active = hit-call score of the fitted dose curve at least 0.9, where 1 is the maximum; inconclusive = response in the unintended direction; inactive = score below 0.9.
Assay: IUF_NPC4_neurite_length_120hr: Leibniz Research Institute for Environmental Medicine (IUF) 120-hour Neuronal Morphology Assay for Neurite Length (NPC4) (AID 2284302; active = hit-call score of the fitted dose curve at least 0.9, where 1 is the maximum; inactive = score below 0.9)
In short: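 Human fetal neural progenitor spheres (0.3 mm) plated on poly-D-lysine/laminin in N2 differentiation medium, exposed from day 0 for 120 h with half-medium refresh at day 3, 37C. Mean neurite length (um) of TUBB3-positive neurons from skeletonized immunostaining images; DMSO ≤0.1%.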

Compound	outcome	AC50
CCNC(=O)NC(=O)C(C#N)=NOC	inactive	
CS(=O)(=O)c1ccc(C(=O)C2C(=O)CCCC2=O)c([N+](=O)[O-])c1		0.203 µM (active)
CC1(C)C(C=C(Cl)Cl)C1C(=O)OC(C#N)c1cccc(Oc2ccccc2)c1 (configuration not stated)	inactive	
COC(=O)N(C(=O)N1CO[C@@]2(C(=O)OC)Cc3cc(Cl)ccc3C2=N1)c1ccc(OC(F)(F)F)cc1	inactive	
O=C(Nc1ccccc1-c1ccc(Cl)cc1)c1cccnc1Cl	inactive	
N#CN=C1SCCN1Cc1ccc(Cl)nc1	inactive	
COP(=S)(OC)SCn1nnc2ccccc2c1=O	inactive	
C=C(C)CN(CC)c1c([N+](=O)[O-])cc(C(F)(F)F)cc1[N+](=O)[O-]	inactive	
CS(=O)(=O)c1cc(C(F)(F)F)ccc1C(=O)c1cnoc1C1CC1	inactive	
CO/N=C(/C1=NOCCO1)c1ccccc1Oc1ncnc(Oc2ccccc2Cl)c1F	inactive	
CCOP(=O)(OCC)Oc1nc(Cl)c(Cl)cc1Cl	inactive	
CNC(=O)Oc1cccc2ccccc12		10 µM (active)
CCSC(=O)N1CCCCCC1		0.143 µM (active)
CC(C)(C)C(=O)C(Oc1ccc(Cl)cc1)n1cncn1 (configuration not stated)	inactive	
CN/C(=N\[N+](=O)[O-])NCc1cnc(Cl)s1		10 µM (active)
Cc1c(COC(=O)[C@@H]2[C@H](/C=C(\Cl)C(F)(F)F)C2(C)C)cccc1-c1ccccc1	inactive	

Assay: IUF_NPC5_oligodendrocyte_differentiation_120hr: Leibniz Research Institute for Environmental Medicine (IUF) 120-hour Oligodendrocyte Differentiation Assay (NPC5) (AID 2284304);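 note: primary human fetal neural progenitor spheres plated to migrate and differentiate; share of O4-positive cells among Hoechst nuclei found by CNN image analysis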
In short: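 Human primary NPC neurospheres migrating and differentiating on laminin for 120 h under continuous compound exposure (serial dilution, solvent control). Endpoint: percent O4+ oligodendrocytes among Hoechst nuclei, detected by CNN image analysis, with DMSO as negative control.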

Compound	outcome	AC50
CCNC(=O)NC(=O)C(C#N)=NOC	inactive	
CC1(C)C(C=C(Cl)Cl)C1C(=O)OC(C#N)c1cccc(Oc2ccccc2)c1 (configuration not stated)	inactive	
COC(=O)N(C(=O)N1CO[C@@]2(C(=O)OC)Cc3cc(Cl)ccc3C2=N1)c1ccc(OC(F)(F)F)cc1		1.99 µM (active)
O=C(Nc1ccccc1-c1ccc(Cl)cc1)c1cccnc1Cl	inactive	
N#CN=C1SCCN1Cc1ccc(Cl)nc1	inactive	
COP(=S)(OC)SCn1nnc2ccccc2c1=O	inactive	
C=C(C)CN(CC)c1c([N+](=O)[O-])cc(C(F)(F)F)cc1[N+](=O)[O-]	inactive	
CS(=O)(=O)c1cc(C(F)(F)F)ccc1C(=O)c1cnoc1C1CC1	inactive	
CO/N=C(/C1=NOCCO1)c1ccccc1Oc1ncnc(Oc2ccccc2Cl)c1F	inactive	
CCSC(=O)N1CCCCCC1	inactive	
CC(C)(C)C(=O)C(Oc1ccc(Cl)cc1)n1cncn1 (configuration not stated)	inactive	
CN/C(=N\[N+](=O)[O-])NCc1cnc(Cl)s1	inactive	
Cc1c(COC(=O)[C@@H]2[C@H](/C=C(\Cl)C(F)(F)F)C2(C)C)cccc1-c1ccccc1		1.25 µM (active)

Assay: IUF_NPC4_neurite_area_120hr: Leibniz Research Institute for Environmental Medicine (IUF) 120-hour Neuronal Morphology Assay for Neurite Area (NPC4) (AID 2284305)
In short: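 Human fetal neural progenitor spheres (0.3 mm) plated on poly-D-lysine/laminin in N2 differentiation medium, exposed 120 h (7 concentrations, DMSO ≤0.1%, half-medium refresh day 3). Fixed, TUBB3 immunostained; mean neurite area per neuron by Omnisphero skeletonization.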

Compound	outcome	AC50
CCNC(=O)NC(=O)C(C#N)=NOC	inactive	
CC1(C)C(C=C(Cl)Cl)C1C(=O)OC(C#N)c1cccc(Oc2ccccc2)c1 (configuration not stated)	inactive	
O=C(Nc1ccccc1-c1ccc(Cl)cc1)c1cccnc1Cl	inactive	
N#CN=C1SCCN1Cc1ccc(Cl)nc1	inactive	
COP(=S)(OC)SCn1nnc2ccccc2c1=O	inactive	
C=C(C)CN(CC)c1c([N+](=O)[O-])cc(C(F)(F)F)cc1[N+](=O)[O-]	inactive	
CS(=O)(=O)c1cc(C(F)(F)F)ccc1C(=O)c1cnoc1C1CC1	inactive	
CO/N=C(/C1=NOCCO1)c1ccccc1Oc1ncnc(Oc2ccccc2Cl)c1F	inactive	
CCOP(=O)(OCC)Oc1nc(Cl)c(Cl)cc1Cl	inactive	
CNC(=O)Oc1cccc2ccccc12		10 µM (active)
CN/C(=N\[N+](=O)[O-])NCc1cnc(Cl)s1		10 µM (active)
Cc1c(COC(=O)[C@@H]2[C@H](/C=C(\Cl)C(F)(F)F)C2(C)C)cccc1-c1ccccc1	inactive	

Assay: IUF_NPC2-5_cytotoxicity_72hr: Cytotoxicity Assessment at 72 hours in the Leibniz Research Institute for Environmental Medicine (IUF) Neural Progenitor Cell Migration and Differentiation Assay for Cytotoxicity (NPC2-5) (AID 2284306);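 note: LDH release into supernatant measured by resorufin fluorescence marking membrane damage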
In short: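 Human fetal primary neural progenitor spheres (0.3 mm) plated on poly-D-lysine/laminin in N2 differentiation medium, exposed from day 0 at 37C. LDH-dependent resazurin-to-resorufin fluorescence in supernatant at 72 h; 7 concentrations, DMSO at most 0.1%.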

Compound	outcome
CCNC(=O)NC(=O)C(C#N)=NOC	inactive
CS(=O)(=O)c1ccc(C(=O)C2C(=O)CCCC2=O)c([N+](=O)[O-])c1	inactive
CC1(C)C(C=C(Cl)Cl)C1C(=O)OC(C#N)c1cccc(Oc2ccccc2)c1 (configuration not stated)	inactive
COC(=O)N(C(=O)N1CO[C@@]2(C(=O)OC)Cc3cc(Cl)ccc3C2=N1)c1ccc(OC(F)(F)F)cc1	inactive
O=C(Nc1ccccc1-c1ccc(Cl)cc1)c1cccnc1Cl	inactive
N#CN=C1SCCN1Cc1ccc(Cl)nc1	inactive
COP(=S)(OC)SCn1nnc2ccccc2c1=O	inactive
CS(=O)(=O)c1cc(C(F)(F)F)ccc1C(=O)c1cnoc1C1CC1	inactive
CO/N=C(/C1=NOCCO1)c1ccccc1Oc1ncnc(Oc2ccccc2Cl)c1F	inactive
CCOP(=O)(OCC)Oc1nc(Cl)c(Cl)cc1Cl	inactive
CNC(=O)Oc1cccc2ccccc12	inactive
CCSC(=O)N1CCCCCC1	inactive
CC(C)(C)C(=O)C(Oc1ccc(Cl)cc1)n1cncn1 (configuration not stated)	inactive
CN/C(=N\[N+](=O)[O-])NCc1cnc(Cl)s1	inactive
Cc1c(COC(=O)[C@@H]2[C@H](/C=C(\Cl)C(F)(F)F)C2(C)C)cccc1-c1ccccc1	inactive

Assay: IUF_NPC2-5_cytotoxicity_120hr: Cytotoxicity Assessment at 120 hours in the Leibniz Research Institute for Environmental Medicine (IUF) Neural Progenitor Cell Migration and Differentiation Assay (NPC2-5) (AID 2284307);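 for AC50: LDH released into supernatant as membrane damage marker via resorufin fluorescence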
In short: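 Fluorescence (RFU) from LDH-driven resazurin reduction in medium supernatants measured loss of membrane integrity after 120 h of compound exposure of differentiating primary human neural progenitor spheres on an extracellular matrix.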

Compound	outcome	AC50
CCNC(=O)NC(=O)C(C#N)=NOC	inactive	
CS(=O)(=O)c1ccc(C(=O)C2C(=O)CCCC2=O)c([N+](=O)[O-])c1	inactive	
CC1(C)C(C=C(Cl)Cl)C1C(=O)OC(C#N)c1cccc(Oc2ccccc2)c1 (configuration not stated)	inactive	
COC(=O)N(C(=O)N1CO[C@@]2(C(=O)OC)Cc3cc(Cl)ccc3C2=N1)c1ccc(OC(F)(F)F)cc1	inactive	
O=C(Nc1ccccc1-c1ccc(Cl)cc1)c1cccnc1Cl	inactive	
N#CN=C1SCCN1Cc1ccc(Cl)nc1	inactive	
COP(=S)(OC)SCn1nnc2ccccc2c1=O	inactive	
C=C(C)CN(CC)c1c([N+](=O)[O-])cc(C(F)(F)F)cc1[N+](=O)[O-]	inactive	
CS(=O)(=O)c1cc(C(F)(F)F)ccc1C(=O)c1cnoc1C1CC1	inactive	
CO/N=C(/C1=NOCCO1)c1ccccc1Oc1ncnc(Oc2ccccc2Cl)c1F	inactive	
CCOP(=O)(OCC)Oc1nc(Cl)c(Cl)cc1Cl		0.169 µM (active)
CNC(=O)Oc1cccc2ccccc12	inactive	
CCSC(=O)N1CCCCCC1	inactive	
CC(C)(C)C(=O)C(Oc1ccc(Cl)cc1)n1cncn1 (configuration not stated)	inactive	
CN/C(=N\[N+](=O)[O-])NCc1cnc(Cl)s1	inactive	
Cc1c(COC(=O)[C@@H]2[C@H](/C=C(\Cl)C(F)(F)F)C2(C)C)cccc1-c1ccccc1	inactive	

Source: PubChem BioAssay (EPA / NIEHS)
